HT1080 IDH1KD tx = toxicity to HT-1080 IDH1 knockdown cells (counter line); AID 686971; 2% of 360,000 active; Potency, µM (series often up to 46.1 µM), for inactives: at the top dose activity, negative = toxicity, actives largely listed as cytotoxic; HT-1080 IDH1 knockdown viability, ATP luminescence, 48 h;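 note: potency is the fitted concentration of half-maximal effect; 0% = DMSO wells and -100% = cell-free medium wells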
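IDH1KD HT-1080 cells, 750/well, RPMI + 5% FBS; compound pinned after 2 h settling; 48 h, 37 °C; CellTiter-Glo luminescence; % activity normalised to DMSO and no-cell wells; curves fitted, classed by r2 and efficacy.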
TDP1 cell noCPT = qHTS for Inhibitors of human tyrosyl-DNA phosphodiesterase 1 (TDP1): qHTS in cells in absence of CPT | 15% of 420,000 active | Potency, µM (doses to about 46.2 µM), for inactives: at the top dose activity change, negative = growth inhibition, hits mostly inhibitors | DT40 Tdp1-/- hTDP1 cells, no CPT, ATP luminescence, 48 h; note: potency is the fitted concentration of half-maximal effect; nearly all actives have a fitted effect of over 55% in size
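Chicken DT40 Tdp1-/- cells complemented with human TDP1, screened without camptothecin (DMSO vehicle only), 400 cells/well. Compounds pin-transferred, cells incubated at 37 °C for at least 48 hr. Growth read as ATP-dependent luminescence (CellTiter-Glo, 30 min at RT).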
IL1B secr inh = inflammasome signaling inhibition, IL-1 beta readout; activity change, % at 57.5 µM; 4.7% of 360,000 active; THP-1 LPS/ATP IL-1B secretion, AlphaLISA, 16 h; hits give low values; in the data active = activity change below about -50%; inconclusive = mostly about -30% to -49%
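Secreted IL-1B measured by AlphaLISA bead assay after 16 h compound exposure of THP-1 cells; compounds (final up to 57.5 uM) added 1 h before LPS (250 ng/mL) and ATP (1.25 mM) stimulation; lower signal means less secretion.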
DT40 TDP1 CPT = growth inhibition of DT40 Tdp1-/-;hTDP1 cells with camptothecin (screen for TDP1 inhibitors) | Potency, µM (series often up to 46.2 µM), inactives show top-dose activity change, negative = growth inhibition, hits mostly inhibitors | 12% of 420,000 active | AID 686979 | chicken DT40 Tdp1-/-;hTDP1 cells + 20 nM CPT, ATP luminescence, 48 h; note: potency is the fitted concentration of half-maximal effect; nearly all actives have a fitted effect of over 55% in size
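Cell growth measured by CellTiter-Glo luminescence after a minimum 48 h, 37 C compound exposure with 20 nM CPT in Tdp1-knockout DT40 cells stably expressing hTDP1, seeded 400/well; qHTS titration format.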
HT1080NT lethal = kills 2HG-producing HT-1080-NT fibrosarcoma cells. HT-1080-NT fibrosarcoma viability, CellTiter-Glo ATP luminescence, 48 h. Potency, µM (series often up to 46.1 µM), inactives show at the highest dose activity, negative = less viability, actives largely listed as cytotoxic. 1.6% of 360,000 active. AID 686970;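 note: NT is the 2HG producing partner of a matched IDH1 knockdown line; potency is the fitted concentration of half-maximal effect; 0% = DMSO-treated cells and -100% = media-only wells without cells; nearly all actives have a fitted effect of over 55% in size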
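Viability of the 2HG-overproducing fibrosarcoma line after 48 hours of compound exposure at 37 degrees C was determined by luminescence with CellTiter-Glo, and concentration-effect curves were then fitted and categorized.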
The depositor's hits bear a star; i = inactive; ? = inconclusive; . = no result given; ! = not active in a repeat; [ ] = remark or other dose. An excerpt weighted towards active compounds, which were near 19% of everything screened. Unless noted, calls come from the whole dose curve; as a rule, active = well fitted curve in the direction sought with a large enough effect; inconclusive = small, poorly fitted or top-dose-only effect, or another doubt; inactive = no such curve, though single readings can be large; an effect the other way counts as inactive or inconclusive. Unless noted, % is set by controls: 0 for no effect and ±100 for the full control effect.

SMILES | HT1080 IDH1KD tx | TDP1 cell noCPT | IL1B secr inh | DT40 TDP1 CPT | HT1080NT lethal
Cc1ccc2nc3c(c(Nc4ccc(O)cc4)c2c1)CCC3 | -21.2% | 18.4µM* | -6.4 | ? | -16.2%
CC(=O)c1cccc(NC(=O)c2sc(-n3nc(C)c(CCC(C)C)c3C)nc2C)c1 | . | ? | . | 13µM* | .
COc1ccc(C2=NN(C(C#N)c3ccc(OC)c(OC)c3)C(c3ccccc3)C2)cc1 (centres undefined) | -15.1% | 20.6µM* | -22.1 | ? | -25.1%
COc1ccc2c(c1)c1c(c(=O)n(-c3ccccc3C)c(=O)n1Cc1cccc(C(F)(F)F)c1)n2C | . | 3.66µM* | . | 3.66µM* | .
O=C(NNC(=O)c1c(O)c2ccccc2[nH]c1=O)c1ccccc1Br | -3.8% | ? | -13.4 | ? | -5.5%
Cc1cc(C)n(-c2ccn(Cc3ccc(Cl)cc3Cl)c(=O)n2)n1 | -22.2% | 16.4µM* | -16.6 | 20.6µM* | -14.6%
COC(=O)c1ccccc1NC(=O)C(C)Oc1ccccc1 (centres undefined) | -23.0% | 5.8µM* | 15.5 | 7.31µM* | -4.2%
O=c1ccc(Cc2ccccn2)n[nH]1 | 4.1% | -0.2% | 6.0 | -16.1% | 8.6%
COc1ccccc1C(=O)N1CCN(C(=O)[C@H]2O[C@@H](n3ccc(=O)[nH]c3=O)[C@H](O)[C@@H]2O)CC1 | -3.1% | -8.7% | -19.8 | -6.1% | -20.6%
CC(=O)Nc1cccc(-c2ccnc3c2CC(C)(C(=O)NCCc2ccccc2)O3)c1 (centres undefined) | ? | 4.61µM* | 104.0 | 5.8µM* | ?
CCOC(=O)c1c(-c2ccc(C)cc2)csc1NC(=O)CCN1CCOCC1 | 11.0% | 23.1µM* | -12.7 | ? | -2.3%
CC1(C)CC(N2CCCCC2)=CC(=[N+]2CCCCC2)C1 | ? | 0.184µM* | -70.1* | 0.146µM* | 4.11µM*
CC(OC(=O)c1ccccc1O)C(=O)Nc1cccc(Cl)c1 (centres undefined) | -9.1% | 13µM* | 0.8 | -2.4% | -2.2%
COc1ccc(OC)c(NS(=O)(=O)c2ccc(Br)s2)c1 | . | 18.4µM* | . | 16.4µM* | .
COc1ccc(/C=N/Nc2nc(-c3ccc(Cl)cc3)cc(C(F)(F)F)n2)c(OC)c1 | 4.1% | ? | 9.2 | ? | 6.9%
CCN(CCCNC(=O)CNC(=O)c1nn(-c2ccc(OC)cc2OC)c(=O)c2ccccc12)c1cccc(C)c1 | -17.0% | ? | -13.7 | ? | -17.4%
COc1ccc(C(=O)NCCc2ccc(F)cc2)cc1OC | -3.2% | -19.0% | 14.4 | -1.2% | -2.3%
COc1ccc(C)cc1NC(=O)C(=O)NNC(=O)c1ccco1 | -6.0% | ? | 14.9 | ? | -4.5%
COc1ccc(-c2nc3c(c(SCC(=O)Nc4cc(C)cc(C)c4)n2)Cc2c(CO)cnc(C)c2O3)cc1 | . | -12.5% | . | -4.4% | .
CCCCn1nnnc1C(c1ccc(OC)cc1)N1CCN(C/C=C/c2ccccc2)CC1 (centres undefined) | ? | 18.4µM* | ? | ? | ?
CS(=O)(=O)Nc1cccc(NC(=O)C2Cc3c(-c4cccc(F)c4)ccnc3O2)c1 (centres undefined) | ? | 3.26µM* | -10.3 | 5.17µM* | 2.06µM*
Cc1ccc(S(=O)(=O)N2CCN(Cc3ccccc3C(F)(F)F)CC2)cc1 | 0.1%[9.24 µM] | -32.7% | 12.2 | -9.0% | -1.4%
CCOC(=O)c1cnc2ccc(C)cc2c1NCCO | -14.2% | -17.5% | -15.7 | -7.8% | -1.4%
Cc1ccc(OCC(=O)c2c[nH]c3ccccc23)c([N+](=O)[O-])n1 | -2.4% | 4.0% | 42.1 | -25.5% | -5.7%
O=C(NCCc1ccccc1)c1cc(S(=O)(=O)N2CCOCC2)ccc1F | 26.5% | -14.7% | 11.3 | -8.0% | 19.6%
SMILES | HT1080 IDH1KD tx | TDP1 cell noCPT | IL1B secr inh | DT40 TDP1 CPT | HT1080NT lethal
Nc1nonc1C(=O)NCCNCc1ccc(Cl)c(Cl)c1 | . | ? | . | -30.0% | .
Cc1ccccc1NC(=O)c1cc(C(=O)c2cc(Cl)ccc2O)cn(-c2ccccc2C)c1=O | ? | 23.1µM* | -7.7 | 13µM* | ?
O=C(NNC(=O)c1ccncc1)Nc1ccc(Cl)cc1 | 21.5% | -10.2% | -18.8 | -6.2% | 1.5%
CCN(Cc1ccccc1)S(=O)(=O)c1cc(C(=O)Nc2cc(Cl)cc(Cl)c2)ccc1F | . | 6.51µM* | . | 6.51µM* | .
CCCCCCCCN1C(=O)[C@H](CC(=O)NCCc2ccccc2OC)C[C@@]2(C(=O)OCC)CCC=C12 | ? | ? | -4.3 | ? | -4.9%
O=C(COC(=O)c1ccc(C(F)(F)F)cc1)NC(=O)C1CCCCC1 | . | -11.1% | . | -14.8% | .
O=C(NCc1ccco1)c1cc(-c2ccc(Cl)cc2)on1 | 3.9% | -18.3% | 0.0 | -20.2% | -5.3%
Cc1ccc(CNC(=O)CCc2nnc(Cc3ccc(-c4ccccc4)cc3)o2)o1 | -5.9% | ? | 23.4 | ? | -4.7%
CC(C)Oc1ccc(C(=O)Nc2ccc(NC(=O)c3ccco3)c(Cl)c2)cc1 | 10.5% | ? | ? | ? | 12.6%
CCCCCCn1c(=O)n2n(c1=O)[C@@H]1CN(S(=O)(=O)c3ccc(C)cc3)C[C@]1(O)[C@@H](OC(=O)Nc1cccs1)C2 | ? | 25.9µM* | -52.3* | 23.1µM* | ?
S=c1nc(NCCc2ccccc2Cl)c2ccccc2[nH]1 | ? | 25.9µM* | -5.7 | -27.7% | ?
CC(C)(C)OC(=O)CC(S(=O)(=O)c1ccccc1)S(=O)(=O)c1ccccc1 | ? | 0.92µM* | -51.4* | 1.3µM* | ?
C=C(C)CNC(=S)N/N=C(\C)c1ccc(OC)cc1 | 2.1% | 2.91µM* | -0.1 | 3.66µM* | 9.0%
CCOc1ccccc1CN1CCN(Cc2[nH]c3ccccc3c2C)CC1CCO (centres undefined) | ? | 14.6µM* | -9.4 | ? | -16.6%
CC(C)(Oc1ccc(Cl)cc1)C(=O)N(Cc1ccccc1)c1ccccn1 | 4.9% | 18.4µM* | 0.0 | ? | 5.1%
CCc1ccccc1N(C)S(=O)(=O)c1ccc(-c2cc(C)no2)s1 | ? | 1.3µM* | 25.5 | 2.06µM* | 11.7%
N#Cc1ccc(/C=C/C(=O)c2ccc3c(c2)OCO3)cc1 | ? | 23.1µM* | -68.7* | 16.4µM* | ?
Cc1cccc(NC(=O)CSc2nnc(CNC(=O)c3ccc(S(=O)(=O)N(C)C)cc3)n2-c2cccc(C)c2)c1 | -4.3% | ? | -4.4 | 16.4µM* | -0.6%
Cc1cc(O)c2c(c1)C(=O)[C@@]13Oc4c5c(c(O)c6c(O)cc(C)cc46)C(=O)C[C@H](O)[C@H]5[C@@H]1[C@@H](O)CC(=O)C3=C2O | ? | ? | -5.5 | 14.6µM* | ?
CCOc1cc(C(=O)Nc2ccc3oc(-c4ccc(CC)cc4)nc3c2)cc(OCC)c1OCC | . | 8.2µM* | . | 23.1µM* | .
Cc1ccc(Nc2ncnc3c2nc2n3CCCC2)c(Br)c1 | . | -28.3% | . | ? | .
Cc1c(NC(=O)CN2CCN(c3ccc(F)cc3)CC2)c(=O)n(-c2ccccc2)n1C | 11.8% | -4.4% | 0.0 | 0.8% | 12.6%
COc1ccc(Cc2c(-c3ccccc3)nc3ccc(Cl)cn23)c(C)c1 | 1.6% | ? | 41.5 | ? | -2.8%

Screening results as filed in PubChem.
